# Screens from PubChem BioAssay.
# ALOX12 inh = blocks human arachidonate 12S-lipoxygenase; P18054; purified 12hLO, xylenol orange hydroperoxide absorbance; hit rate 1.1% among 580,000; Potency, µM (top dose mostly 108 µM), without a hit: top-dose activity change, negative = inhibition, most hits filed as inhibitors; note: % is set by controls: 0 for no effect and ±100 for the full control effect
# Target sequence (P18054 whole entry, looked up): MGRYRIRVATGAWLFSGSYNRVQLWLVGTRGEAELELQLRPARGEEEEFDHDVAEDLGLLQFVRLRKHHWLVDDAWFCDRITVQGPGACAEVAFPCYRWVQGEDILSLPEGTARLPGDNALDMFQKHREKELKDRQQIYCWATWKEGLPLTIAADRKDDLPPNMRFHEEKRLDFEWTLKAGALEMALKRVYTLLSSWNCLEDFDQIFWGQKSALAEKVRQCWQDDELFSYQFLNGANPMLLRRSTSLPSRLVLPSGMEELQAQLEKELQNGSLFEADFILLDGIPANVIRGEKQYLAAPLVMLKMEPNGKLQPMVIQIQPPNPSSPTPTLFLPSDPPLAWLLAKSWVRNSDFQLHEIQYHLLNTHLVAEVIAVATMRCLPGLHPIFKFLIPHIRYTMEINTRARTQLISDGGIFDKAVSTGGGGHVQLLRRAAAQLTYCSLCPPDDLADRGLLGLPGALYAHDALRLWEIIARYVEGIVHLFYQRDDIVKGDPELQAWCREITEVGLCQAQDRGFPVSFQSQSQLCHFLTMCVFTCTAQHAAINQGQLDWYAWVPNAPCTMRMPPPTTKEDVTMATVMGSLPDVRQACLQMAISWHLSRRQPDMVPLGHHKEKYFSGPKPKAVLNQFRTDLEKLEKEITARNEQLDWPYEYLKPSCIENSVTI
#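 Purified human 12hLO at 150 nM in 25 mM Hepes, 0.01% Triton X-100, pH 7.0, preincubated 15 min at room temperature with compound. Reaction started with 40 uM arachidonic acid, 30 min at room temperature. Hydroperoxide measured by Fe-xylenol orange, 573/405 nm absorbance ratio.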
# KB-3-1 cytotox = KB-3-1 parental cell cytotoxicity; KB-3-1 viability, CellTiter-Glo ATP luminescence, 72 h; Potency, µM (top dose mostly 46.1 µM), most hits filed as cytotoxic; hit rate 1.4% among 400,000; AID 1347075; note: % is set by controls: 0 for no effect and ±100 for the full control effect; nearly all actives have a fitted effect of over 60% in size
#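 Cytotoxicity measured as CellTiter-Glo luminescence after 72 h at 37 C. Compound titrations were pinned onto drug-naive KB-3-1 parental adenocarcinoma cells grown in DMEM with 10% FBS, and normalized data fitted to concentration-response curves.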
# SW480 rerep = induces DNA re-replication in SW480 colon adenocarcinoma cells; SW480 DNA re-replication, Hoechst DNA content imaging, 48 h; AID 624297; hit rate 1.8% among 340,000; Potency, µM (doses to about 46.1 µM), without a hit: at the highest dose re-replication activation, hits mostly activators; note: % of control where 0% means no effect; nearly all actives have a fitted effect of over 55% in size
#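 Compounds, transferred as 23 nL by pin tool, were incubated with cells for 48 hr; DNA content per nucleus was then quantified by Hoechst staining and fluorescence plate imaging.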
# PINK1 expr mod = PINK1 expression modulation; PINK1 immunofluorescence, high-content cytometry, 24 h; Potency, µM (titrated, usually from 76.6 µM), for the others: at the top dose activation (PINK1 increase), usual class: activators; hit rate 0.2% among 410,000; AID 624263; active = well fitted activation curve with a large enough effect; inconclusive = small, poorly fitted or top-dose-only effect; cell line not stated here; note: % of control where 0% means no effect; nearly all actives have a fitted effect of over 65% in size
#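 PINK1 protein level read as immunofluorescence by microplate cytometer in a fixed, stained stable cell line after 24 h exposure to five compound concentrations, with CCCP as control.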
# MCF10A rereplic = DNA re-replication induction in MCF 10a cells | MCF 10A DNA re-replication, Hoechst nuclear intensity, 48 h | Potency, µM (titrated, usually from 46.1 µM), for the others: at the top dose activity, positive = re-replication, most hits filed as activators | AID 624296 | hit rate 2.9% among 350,000; note: % of control where 0% means no effect; nearly all actives have a fitted effect of over 50% in size
# KB-V1 MDR tox = kills drug-selected multidrug resistant KB-V1 cells; KB-V1 MDR cells viability, CellTiter-Glo, 72 h; Potency, µM (doses to about 46.1 µM), usual class: cytotoxic; hit rate 3.4% among 400,000; note: % is set by controls: 0 for no effect and ±100 for the full control effect; nearly all actives have a fitted effect of over 60% in size
#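 Cells of the MDR subline KB-V1 are plated, dosed with compound at multiple concentrations, and incubated 72 h at 37 degrees C; CellTiter-Glo is then added and luminescence read after 10 min.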
# Numbers without * were called inactive; i = inactive; u = inconclusive; x = not tested or not shown; [ ] = remark or other dose. Hits are enriched below; roughly 5.8% of the tested compounds scored in any of these assays. Unless noted, calls come from the whole dose curve; as a rule, active = well fitted curve in the direction sought with a large enough effect; inconclusive = small, poorly fitted or top-dose-only effect, or another doubt; inactive = no such curve, though single readings can be large; an effect the other way counts as inactive or inconclusive. Potency is the fitted concentration of half-maximal effect.
SMILES,ALOX12 inh,KB-3-1 cytotox,SW480 rerep,PINK1 expr mod,MCF10A rereplic,KB-V1 MDR tox
COc1ccccc1-c1cc(C(F)(F)F)nc(S(=O)(=O)CCCC(=O)N2CCOCC2)n1,0%,16µM*,u,-2%,3.3µM*,u
Cc1nnc(SCC(=O)c2c[nH]c3ccccc23)s1,-18%,x,x,x,x,x
O=C1[C@H]2[C@@H](C(=O)N1c1cc(Cl)cc(Cl)c1)[C@]1(C(=O)Nc3ccccc31)N1CCC[C@@H]21,-10%,i,-3%,3%[38.3 µM],29%,15µM*
C(=Nn1cnnc1)c1ccc2c(c1)CCC2,-21%,16µM*,x,-1%,x,u
OC(Cc1ccccc1)c1ncc(-c2ccc(Cl)cc2)[nH]1 (stereo unspecified),-12%,u,x,4%,x,12µM*
Cc1ccc(-c2nnn(CC(=O)N3N=C(c4cccs4)CC3c3cccs3)n2)cc1 (stereo unspecified),17%,x,x,x,x,x
CC(C)C1CC(CCNCc2ccc(N(C)C)cc2)(c2ccccc2)CCO1 (stereo unspecified),-15%,21µM*,23%,-5%,u,u
O=C(Nc1ccccc1F)N1CC2CCC(C1)N2Cc1cccc(-c2cccs2)c1,12%[6.33 µM],x,x,x,x,x
CCOc1ccccc1N1CCN(C(=O)CSc2ccc3c(c2)OCCO3)CC1,u,i,-9%,-2%,22%,12µM*
O=C1ON=C(c2ccccc2)/C1=C/c1ccc(OS(=O)(=O)c2ccccc2)cc1,18µM*,i,u,5%,u,i
N#Cc1c(-c2ccccc2)c(-c2ccccc2)n(Cc2ccco2)c1NC(=O)c1cccs1,0%,i,1%,1%,-5%,5.6µM*
COc1ccccc1C(=O)N1CCCN(c2cc(-c3ccc(Br)cc3)[nH]n2)CC1,-10%,x,x,x,x,x
O=C(CN1c2cccc3cccc(c23)S1(=O)=O)NCCc1ccc(F)cc1,176%,i,-14%,1%,-2%,i
Cc1ccc(/C=C2\SC(=S)N(C3CCS(=O)(=O)C3)C2=O)cc1 (stereo unspecified),-4%,i,0.0052µM*,1%,11%,i
COc1ccc2[nH]c3c(c2c1)CCNC31CCN(C(=O)C2CCCC2)CC1,2%,x,x,x,x,x
CCCC(=O)Nc1ccc(C(=O)N/N=C/c2ccc([N+](=O)[O-])o2)cc1,-14%,u,16µM*,u,3.3µM*,i
O=C1NCCCCC1Sc1ccc2c(c1)OCCCO2 (stereo unspecified),-7%,x,x,x,x,x
CCOc1ccc(S(=O)(=O)N2CCN(C(=O)c3ccc(C)c(S(=O)(=O)N4CCOCC4)c3)CC2)cc1,249%,u,3%,2%,9%,21µM*
Cc1nc2ccccc2n1CC(=O)N/N=C\c1ccccn1,-4%,i,-2%,2%,10%,i
COc1cccc(-c2cnc3c(NC=O)cc(-c4ccccc4Oc4ccccc4)cn23)c1,-17%,u,x,-1%,x,21µM*
Nc1ccc2nc(-c3ccccc3)sc2c1,21%,16µM*,u,1%,26µM*,u
COc1ccc(C2C(C(=O)OC(C)C)=C(C)Nc3nc4ccccc4n32)cc1 (stereo unspecified),8%,x,x,x,x,x
CCN(CC)c1cc(CCC(=O)N2CCC(C)CC2)ccn1,44%,x,x,x,x,x
CN1C(=O)C2(Nc3ccccc3-c3nc4ccccc4n32)c2ccccc21 (stereo unspecified),-9%,i,-7%,2%,2%,u
COc1ccccc1NC(=O)c1cnc(Nc2ccccc2OC)c2ccccc12,-7%,18µM*,2.8µM*,6%,u,9.2µM*
SMILES,ALOX12 inh,KB-3-1 cytotox,SW480 rerep,PINK1 expr mod,MCF10A rereplic,KB-V1 MDR tox
CCCCN(CC)CC(=O)Nc1cccc2ncccc12,-6%,x,x,x,x,x
O=C(NCCc1ccc(Cl)cc1)C1CCc2nnc(-c3ccc(Cl)cc3Cl)n21 (stereo unspecified),1%[6.33 µM],x,x,x,x,x
O=C(NC(NC(=S)N1CCOCC1)C(Cl)(Cl)Cl)c1ccc(Cl)cc1 (stereo unspecified),-24%,i,5%,6%,0%,13µM*
O=C(NC[C@H]1O[C@H](Cc2cc(COc3ccccc3)on2)CC[C@@H]1O)C1CCC1,10%[176 µM],x,x,x,x,x
COC(=O)c1ccc(CSc2nnc(Nc3ccccc3OC)s2)o1,19%,i,17%,x,9.2µM*,i
Cc1ccc(CN(CCN(C)C)C(=O)c2ccc(C#N)cc2)o1,-28%,x,x,x,x,x
Cc1nc(-c2c3n(c(=O)n(Cc4ccc(OC(F)(F)F)cc4)c2=O)CCCC3)no1,37%,x,x,x,x,x
CCn1c(C)nc2cc(C(N)=O)ccc21,0%,i,-8%,-1%,-1%,u
N=c1c(C(=O)NCc2ccc(F)cc2)cc2c(=O)n3ccccc3nc2n1CCCN1CCOCC1,-6%,i,u,0%,2.8µM*,i
O=C(N/N=C\c1cccc(Cl)c1)c1n[nH]c2c1CCCC2,1%,i,-8%,12%,u,i
COc1cc(Nc2nc3ccccc3n3nnnc23)cc(OC)c1OC,21%,i,-5%,5%,29µM*,i
CC(C)Cn1c(-c2ccncc2)nc2c1c(=O)[nH]c(=O)n2CC(C)C,8%,x,x,x,x,x
COc1cccc(-c2ccc(C#N)c(OC(=O)c3ccc(Cl)cc3)n2)c1,0%,i,-3%,-1%,2%,i
O=C(NC1CCCCCC1)c1csc(N2CCN(c3ccccc3)CC2)n1,-17%,x,x,x,x,x
Cc1nc(Cl)c(C(=O)NC(=O)Nc2cccc(C(F)(F)F)c2)c(C)c1[N+](=O)[O-],0%[57.4 µM],10µM*,u,u,18%,u
COc1ccc(-n2c(C)cc(C(=O)CN3CCC(C)CC3)c2C)cc1,0%,i,-45%,2%,0.58µM*,i
N#Cc1ccc(CN2CCN(CC(=O)NCCc3ccc(Cl)cc3Cl)CC2)cc1,u,i,u,4%,u,18µM*
CCNC(=O)NS(=O)(=O)c1cnccc1Nc1cccc(Cl)c1,-9%,i,29µM*,1%,-6%,i
Cc1nc(SCC(=O)Nc2ccc3c(c2)OCCO3)c2oc3ccccc3c2n1,12%,i,-1%,5%[38.3 µM],103%,16µM*
COc1ccc(NC(=O)c2cnc3ccccn3c2=O)c(OC)c1,-23%,u,-9%,4%,-1%,i
Cc1ccccc1NC(=O)Cn1cnc2c(cnn2-c2ccc(F)cc2)c1=O,-25%,x,x,x,x,x
CCC1CCC/C1=N\NC(=O)c1cc(C)[nH]n1 (stereo unspecified),22%,i,16µM*,x,2.9µM*,i
COc1ccc(CCC(=O)N2CCN(S(=O)(=O)c3cccc(Cl)c3)CC2)cc1,0%,u,13%,0%,-6%,i
COc1ccccc1OCC(=O)N/N=C/c1cccc2cccnc12,u,i,u,3%,13%,i
Cc1ccc(N(CC(=O)NC2CCCCCC2)S(=O)(=O)c2c(C)nn(C)c2C)cc1,-4%,i,-2%,-5%[38.3 µM],25%,9.2µM*
